An excerpt weighted towards active compounds, which were near 2.6% of everything screened.
TROY signal inh = inhibitors of TROY-dependent NF-kB signaling; Q293 LMP1-TROYcd NF-kB luciferase reporter, 4 h; inhibition, % at 10 µM; actives 0.98% (n = 360,000);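 active = compounds whose plate-normalised and pattern-corrected inhibition of the luciferase reporter signal at the single screening dose is 50% or more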
LGR2 inh = inhibitors of bursicon-induced Drosophila LGR2 receptor cAMP signaling; inhibition, % at 9.99 µM; HEK293 LGR2, CRE-luciferase, bursicon-stimulated, 4 h; actives 0.35% (n = 380,000);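 active = drop in luminescence signal, shown as inhibition above about 50% in the replicate tests, limit read from the data, passing the limit was not always enough; inconclusive = probably only some replicates passing the limit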;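 note: agonist challenge used bursicon conditioned medium at about half maximal strength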
TWEAK-Fn14 inh = blocks TWEAK-Fn14 interaction in a reporter cell assay. TWEAK-stimulated Fn14 reporter cells, luciferase luminescence, 8 h. inhibition, % at 10 µM. actives 2% (n = 360,000); in the data active = inhibition above about 50%
CF NFkB inh = inhibitors of cystic fibrosis induced NF-kB; actives 0.86% (n = 360,000); AID 588850; inhibition, % at 5 µM; KKLEB NF-kB-GFP reporter, PAF-induced, GFP fluorescence overnight;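 active = at least 50% inhibition at 5 µM, scaled per plate between neutral and stimulator controls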;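 note: PAF is a Pseudomonas aeruginosa culture filtrate used as stimulus; plate controls were PAF-stimulated DMSO wells for no effect and unstimulated DMSO wells for full effect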
KKLEB tox = reduces viability of KKLEB cystic fibrosis airway cells. activity change (cytotoxicity), % at 5 µM. AID 602141. actives 0.36% (n = 360,000). KKLEB CF airway cells viability, ATPlite luminescence, overnight; stronger effect = lower value; cells stimulated with P. aeruginosa culture filtrate;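 active = corrected activity change at or below -50% at 5 µM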
EWS-Fli block = blocks EWS/Fli oncoprotein-driven transcription; A673 NR0B1-luciferase reporter, viability-normalised; AID 651661; actives 0.67% (n = 350,000); inhibition, % at 12.6 µM;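 active = mean inhibition of at least 50% after viability correction, with every replicate also passing that limit; inconclusive = mean reaches 50% but only one of two replicates passes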;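 note: firefly luciferase signal divided by Alamar Blue viability fluorescence both relative to DMSO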
Starred values were filed as active, the others as inactive; ? = inconclusive; . = not tested or not shown.

SMILES | TROY signal inh | LGR2 inh | TWEAK-Fn14 inh | CF NFkB inh | KKLEB tox | EWS-Fli block
COc1ccc(/C=N/NC(=O)CCn2cnc(-c3ccccc3)c2-c2ccccc2)cc1OC | 34.0 | -19.9 | 5.0 | 27.5 | -21.0 | 54.4*
COc1ccc(C(=O)/C=C/C(=O)N(Cc2ccccc2)C(C(=O)NC2CCCCC2)c2ccncc2)c(O)c1 (stereo not given) | 4.8 | -14.7 | 9.9 | 15.0 | -14.2 | 1.6
Cc1ccccc1-n1nnnc1Sc1nnnn1-c1ccccc1 | 43.6 | . | 87.8* | 77.6* | -69.4* | .
CSCCC(NS(=O)(=O)c1ccc(Cl)cc1)C(=O)OCC(=O)c1c(C)[nH]c2ccccc12 (stereo not given) | 81.9* | 16.7 | 61.5* | 1.1 | 3.1 | .
C[C@@H]1CN([C@H](C)CO)C(=O)c2c(c3ccccc3n2C)-c2ccccc2CO[C@H]1CN(C)C(=O)Nc1ccc2c(c1)OCO2 | . | -4.3 | . | . | . | 5.0
CC1(C)CC(=O)C(C=NCCCO)=C(O)C1 | -3.4 | . | 81.4* | 14.9 | -16.6 | .
OC(CNCCC1C=Nc2ccccc21)Cn1c2ccc(Cl)cc2c2cc(Cl)ccc21 (stereo not given) | 48.5 | 19.3 | 73.9* | 30.8 | -29.8 | .
COc1cc(/C=N/NC(=O)c2ccc(CN3c4cccc5cccc(c45)S3(=O)=O)cc2)cc(OC)c1O | 35.3 | 37.2 | 17.3 | 69.1* | -79.9* | 0.3
C[C@@H]1CN([C@H](C)CO)C(=O)c2cc(NS(=O)(=O)c3cn(C)cn3)ccc2O[C@@H]1CN(C)Cc1ccc(Oc2ccccc2)cc1 | . | -9.1 | . | . | . | -4.6
C=CCOc1c(CNc2cccc(C(=O)O)c2)cccc1OCC | -67.1 | -30.4 | -31.4 | -6.2 | 6.9 | .
CCCNC(=O)N1CC2(C1)CN(C(C)=O)[C@@H](CO)c1c2c2ccc(OC)cc2n1C | . | 2.5 | . | . | . | -1.4
Cc1ccccc1Sc1ncnc2onc(C)c12 | 19.0 | 9.8 | 32.2 | 6.8 | 3.6 | .
Cc1ccccc1-n1c(SCc2cc(=O)n3ccccc3n2)nc2[nH]ncc2c1=O | . | . | 60.2* | -18.9 | 6.7 | .
Nc1c2c(nc3sc4c(c13)CCCC4)-c1ccccc1CC2 | 56.4* | -44.3 | 44.5 | -10.0 | -33.9 | -51.9
C[C@@H]1CCCCO[C@H](CN(C)CC2CCCCC2)[C@H](C)CN([C@H](C)CO)C(=O)c2cc(NC(=O)Nc3cccc4ccccc34)ccc2O1 | . | -5.5 | . | . | . | 86.7*
CCCCCCSc1cccc(-c2nc3ccc(Cl)cn3c2NCCCC)c1 | -74.0 | -8.3 | -7.5 | 3.4 | -12.8 | 11.3
C[C@@H]1CCCCO[C@@H](CN(C)C(=O)C2CCCCC2)[C@H](C)CN([C@H](C)CO)C(=O)c2cc(NS(=O)(=O)c3cn(C)cn3)ccc2O1 | . | -0.1 | . | . | . | 4.3
COC(=O)c1sccc1NC(=O)CSc1ccccc1NS(=O)(=O)c1ccc(Br)cc1 | 52.2* | . | 53.5* | 18.7 | 0.1 | .
Cc1cc(NC(=O)c2ccc(S(=O)(=O)N3CCCC3)cc2)nc2c1c(=O)oc1ccccc12 | -7.7 | . | -18.5 | 47.1 | -53.5* | .
O=C(O)c1ccc(-n2cccc2/C=C2/NC(=O)N(c3ccccc3)C2=O)cc1 | 68.3* | 10.9 | -17.6 | 8.2 | 0.8 | 16.5
O=C(CNC(=O)c1cccs1)c1ccc(F)cc1 | 18.9 | -43.9 | 52.0* | -3.2 | -1.1 | .
O=C(NCCc1ccccc1)c1ccc2c(c1)OCCO2 | 82.7* | 101.7* | 98.6* | -47.3 | -27.0 | 90.2*
CCC(=O)N1C[C@H](C)[C@H](OC)CN(C)C(=O)c2ccc(NC(=O)Nc3cccc(F)c3)cc2OC[C@H]1C | . | -3.9 | . | . | . | 3.2
CCc1nc2c(cnn2-c2ccc(F)cc2)c(=O)n1-c1ccc(N2CCC(C)CC2)cc1 | -0.7 | 5.6 | 65.2* | 14.3 | -10.6 | 13.0
CCC(=O)N1CCC2(CC1)CN(C(=O)CN1CCOCC1)[C@H](CO)c1[nH]c3cc(OC)ccc3c12 | . | 2.4 | . | . | . | -6.7
CN(C(=O)CCN1C(=O)/C(=C/c2ccc(F)cc2)SC1=S)C1CCS(=O)(=O)C1 (stereo not given) | -8.6 | 15.5 | -3.8 | -18.9 | 1.4 | -19.8
N#CCC(=O)N1CC2(CC(c3cccc(NC(=O)COc4ccc(Cl)cc4)c3)=NO2)C[C@@H]1C(N)=O (stereo not given in full) | 11.8 | 20.0 | -2.6 | 3.6 | 7.3 | -2.5
NC(CCc1ccccc1)c1csc(NC(=O)Nc2cccc(Cl)c2)n1 (stereo not given) | 2.6 | -9.4 | 7.1 | 28.2 | -18.5 | 13.2

Source: PubChem BioAssay (several laboratories)
